Structures are written as SMILES. Screen size: about 100,000 compounds; about 4,200 (4.2%) were called active. Many of the other results were omitted from the sample, so actives are more common in it than they were. Unmarked numbers belong to inactive results.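 How the source made its calls: active means single-dose well whose peak fluorescence ratio is a statistical outlier from its plate by either plate-standardised score or position-corrected B-score; inactive means the rest.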

This experiment deals with Voltage-dependent T-type calcium channel subunit alpha-1H (Homo sapiens) (UniProt O95180). Briefly: Cav3.2 calcium influx blockers – cell-based, Fluo-4 calcium fluorescence, FDSS, MLSMR library, primary screen (AID 449739). The note with it: Cav3.2-expressing cells, at 10 µM, active compounds read low.
Chain of Voltage-dependent T-type calcium channel subunit alpha-1H (Homo sapiens) (O95180 whole entry, looked up): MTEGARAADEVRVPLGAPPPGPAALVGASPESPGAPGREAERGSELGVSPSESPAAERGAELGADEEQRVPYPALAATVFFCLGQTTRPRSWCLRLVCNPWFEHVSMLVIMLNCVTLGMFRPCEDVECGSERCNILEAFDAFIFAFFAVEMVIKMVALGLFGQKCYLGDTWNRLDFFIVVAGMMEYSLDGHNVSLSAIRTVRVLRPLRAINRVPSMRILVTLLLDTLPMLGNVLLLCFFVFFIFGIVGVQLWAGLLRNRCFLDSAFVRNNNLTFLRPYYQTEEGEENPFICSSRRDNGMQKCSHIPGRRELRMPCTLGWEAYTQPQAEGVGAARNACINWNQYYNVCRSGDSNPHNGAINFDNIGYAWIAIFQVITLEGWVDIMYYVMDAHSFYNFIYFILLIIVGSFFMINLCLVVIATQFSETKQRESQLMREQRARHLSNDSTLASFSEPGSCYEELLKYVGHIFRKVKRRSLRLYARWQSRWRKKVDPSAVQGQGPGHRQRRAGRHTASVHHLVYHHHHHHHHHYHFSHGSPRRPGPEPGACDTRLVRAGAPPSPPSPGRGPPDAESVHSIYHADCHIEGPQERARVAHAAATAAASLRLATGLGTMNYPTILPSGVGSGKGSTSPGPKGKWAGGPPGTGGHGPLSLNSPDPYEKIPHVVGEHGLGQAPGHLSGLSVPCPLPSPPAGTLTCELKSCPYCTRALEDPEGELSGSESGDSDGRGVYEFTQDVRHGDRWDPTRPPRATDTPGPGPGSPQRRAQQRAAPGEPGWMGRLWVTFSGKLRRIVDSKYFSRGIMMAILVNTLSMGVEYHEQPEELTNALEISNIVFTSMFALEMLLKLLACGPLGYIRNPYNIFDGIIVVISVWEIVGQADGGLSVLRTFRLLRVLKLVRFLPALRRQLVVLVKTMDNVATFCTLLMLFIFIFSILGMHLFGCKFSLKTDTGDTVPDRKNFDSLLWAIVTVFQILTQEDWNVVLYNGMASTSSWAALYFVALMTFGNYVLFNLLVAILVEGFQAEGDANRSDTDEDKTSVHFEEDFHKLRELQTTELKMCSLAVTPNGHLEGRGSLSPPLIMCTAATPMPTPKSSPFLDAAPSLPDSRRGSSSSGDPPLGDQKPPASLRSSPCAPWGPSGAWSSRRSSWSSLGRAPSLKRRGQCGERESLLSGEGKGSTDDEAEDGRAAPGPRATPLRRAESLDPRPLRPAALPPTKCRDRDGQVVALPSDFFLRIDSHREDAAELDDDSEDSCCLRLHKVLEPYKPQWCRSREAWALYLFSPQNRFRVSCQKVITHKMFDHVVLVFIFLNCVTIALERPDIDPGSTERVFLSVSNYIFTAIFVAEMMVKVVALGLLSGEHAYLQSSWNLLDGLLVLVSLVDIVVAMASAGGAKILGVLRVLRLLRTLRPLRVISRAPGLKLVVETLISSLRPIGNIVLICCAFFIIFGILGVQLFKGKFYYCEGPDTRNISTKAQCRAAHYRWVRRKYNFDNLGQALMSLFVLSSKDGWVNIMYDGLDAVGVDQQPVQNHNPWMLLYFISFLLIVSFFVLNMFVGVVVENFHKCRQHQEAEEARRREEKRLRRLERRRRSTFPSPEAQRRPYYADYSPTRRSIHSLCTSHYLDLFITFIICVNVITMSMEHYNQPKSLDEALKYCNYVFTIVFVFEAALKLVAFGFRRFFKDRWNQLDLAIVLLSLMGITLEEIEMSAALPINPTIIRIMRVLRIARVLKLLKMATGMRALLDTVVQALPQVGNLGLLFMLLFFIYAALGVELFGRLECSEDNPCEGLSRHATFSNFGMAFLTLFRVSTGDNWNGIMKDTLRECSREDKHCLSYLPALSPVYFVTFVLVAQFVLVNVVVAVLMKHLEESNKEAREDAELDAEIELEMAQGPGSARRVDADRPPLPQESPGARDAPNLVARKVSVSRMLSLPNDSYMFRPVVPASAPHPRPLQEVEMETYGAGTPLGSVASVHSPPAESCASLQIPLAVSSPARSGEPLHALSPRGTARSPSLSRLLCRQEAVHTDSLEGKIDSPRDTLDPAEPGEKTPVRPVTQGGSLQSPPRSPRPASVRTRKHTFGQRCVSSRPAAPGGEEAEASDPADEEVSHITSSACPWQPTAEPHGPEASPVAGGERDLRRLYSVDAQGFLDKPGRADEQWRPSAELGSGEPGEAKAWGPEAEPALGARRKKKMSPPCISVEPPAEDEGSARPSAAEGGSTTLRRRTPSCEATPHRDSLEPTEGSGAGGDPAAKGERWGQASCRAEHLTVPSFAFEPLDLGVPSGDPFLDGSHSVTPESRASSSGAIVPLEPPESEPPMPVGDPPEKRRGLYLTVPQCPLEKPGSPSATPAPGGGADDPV
`COc1ccc(-c2nn(-c3ccccc3)cc2C(=O)Nc2nccs2)cc1OC`: the B-score was -3.24.
Turning to `Cc1cccc(N2CCN(C(c3ccc(N(C)C)cc3)c3nnnn3C(C)(C)C)CC2)c1C` (stereo not given), the B-score is -3.44.
In the case of `O=C(NC1=NCCS1)[C@H](Cc1ccccc1)N1C(=O)c2ccccc2C1=O` it was -0.0971; in that of `CC(C)(C)[C@H]1C=C(C(=O)NCc2ccccc2)O[C@@H](OCc2ccc(CO)cc2)C1`, -0.683; in that of `CCOc1ccc(N(CC(=O)NCc2ccc(OC)cc2)S(=O)(=O)c2c(C)noc2C)cc1`, 0.15.
With `CCCN(CCC)C(=O)C1c2ccccc2Oc2ccccc21`, the B-score was -4.57 (active).
Under `COc1ccccc1NC(=O)CSc1nnc(Cc2cccn2C)n1-c1ccc(F)cc1` stands -2.37.
In the case of `O=C(CN1CCN(CC(=O)Nc2ccc3c(c2)OCO3)CC1)Nc1ccc(F)cc1` it was 2.27; in that of `CCOC(=O)c1cc(NC(=O)c2ccc(Cl)cc2)c(=O)oc1-c1ccccc1`, -0.21.
In the case of `CCNC(=S)NNC(=O)Cc1ccccc1` it was 0.703; in that of `COc1cccc(N2CCN(C(=O)Nc3ccc4c(c3)NC(=O)CO4)CC2)c1`, -0.0474; in that of `CCOC(=O)c1cccc(NC(=O)c2ccc(F)cc2F)c1`, 0.631.
For `c1ccc(CSc2nnc(-c3ccco3)n2Cc2ccccc2)cc1`, the B-score is -4.26 (active).
In the case of `COc1ccc(-c2n[nH]c(C)c2-c2ccc(OC)c(OC)c2)c(O)c1` it was -1.02; in that of `O=C(Nc1ccccc1)N1CCN(Cc2ccccc2)CC1`, 0.4; in that of `CN1CCN(c2nc3c(c(=O)[nH]c(=O)n3C)n2Cc2cccc3ccccc23)CC1`, 0.465.
In the case of `CC(C)(C)NC(=O)NC(=O)COC(=O)CCC1CCCCC1`, the B-score was -0.871.
Under `O=C(c1cc2sccc2n1Cc1ccc(F)cc1)N1CCc2ccccc21` stands -3.42; under `CN(C)/C=C(\C#N)C(=O)c1cccnc1Oc1ccc(F)cc1F`, 0.526.
In the case of `O=C(CC1N=C2c3ccccc3N=C(SCc3ccccc3Cl)N2C1=O)NCc1ccco1` (stereo not given) it was -4.98 (active).
`Clc1ccc(-c2nnc(-c3ccccc3)nc2N2CCSCC2)cc1`: the B-score was -2.83.
As for `CC1=CC(C)(C)Nc2ccc(OC(=O)CN3C(=O)C4CCCCC4C3=O)cc21` (stereo not given), the B-score is -0.00954.
As for `C#CCOCCOCCOCCNc1nc(N2CCN(C(=O)C([C@@H](C)CC)n3cc(C(N)COC(=O)C(F)(F)F)nn3)CC2)nc(N2CCN(C(=O)[C@H](Cc3ccc(O)cc3)n3cc(C(N)[C@H](C)CC)nn3)CC2)n1` (stereo not given in full), the B-score is 0.00651.
In the case of `O=C(c1cccs1)N1CCN(Cc2ccc3c(c2)OCO3)CC1` it was 0.274; in that of `Cc1ccc(C)c(NC(=O)CSc2nnc(Cc3cccn3C)n2-c2ccc(F)cc2)c1`, -2.84; in that of `COc1ccc(-n2c(SCC(=O)Nc3sc4c(c3C#N)CCCC4)nnc2-c2ccc(O)cc2)cc1`, -0.184.
As to `CC(C)(C)n1nnnc1C(c1ccc(Cl)cc1)N1CCSCC1` (stereo not given), the B-score is -2.81 (active).
Take `Cn1c2ccccc2c2c(C(=O)N3CCN(c4ccc(F)cc4)CC3)cn(C3CCCC3)c(=O)c21`: the B-score is -5.04 (active).
In the case of `O=C(CN1CCN(c2ccccn2)CC1)NC1CCCCC1` it was 0.646; in that of `NC1=NC[C@@H](Cc2ccc(O)cc2)N1CC1CCCCC1`, 0.0175.
Under `COc1cc(OC)cc(C(=O)NC2CCN(C(=O)N3c4ccccc4Sc4ccccc43)CC2)c1` stands -3.52 (active); under `CCOC(=O)/C(=C\c1ccc([N+](=O)[O-])cc1)C(=O)c1cc(C(C)=O)c(Nc2ccccc2)s1`, 0.717; under `O=C(Nc1ccc(N2CCN(C(=O)c3ccccc3)CC2)c(Cl)c1)c1cccnc1`, 1.44.
In the case of `COC(=O)c1sccc1NC(=O)CSc1ccccc1NS(=O)(=O)c1cc(Cl)ccc1Cl` it was -4.82 (active); in that of `COc1ccc(COCCN2CCN(S(=O)(=O)c3ccccc3)CCC2=O)cc1`, -0.361.
As for `O=C(c1ccccc1)N1CCN(C(=O)N2CCCCC2)CC1`, the B-score was 1.15.
Under `Cc1nc(-c2ccc(Cl)cc2)sc1C1(C)CC(c2ccccc2F)=NO1` (stereo not given) stands 1.15.
As for `COc1ccc(C(=O)Nc2nc(-c3ccc(OC)cc3)c(-c3ccc([N+](=O)[O-])cc3)s2)cc1`, the B-score is -2.13.
In the case of `CCn1nc(C)c(NC(=O)/C=C/c2ccc(OC)c(COc3ccc(Br)cc3)c2)c1C` it was -3.94 (active); in that of `COc1ccc(NC(=O)CCN2CCCC2)c(OC)c1`, 0.0598.
For the compound `Cc1ccc(C)c(NC(=O)C2Cc3ccccc3CN2C(=O)OCc2ccccc2)c1` (stereo not given), the B-score was -6.09 (active).
Under `C=C1CCN([C@@H](Cc2ccccc2)C(=O)N2CCOCC2)S(=O)(=O)c2ccccc21` stands 0.119.
Take `C=CCn1c(N)cc(=O)nc1SCC(=O)Nc1cccc2ccccc12`: the B-score was -0.0155.
In the case of `CCNc1nc(N)nc(-c2cc(Cl)ccc2OC)n1` it was 0.499; in that of `O=C(CCn1c(=O)[nH]c2ccccc2c1=O)NCCCN1CCN(c2cccc(Cl)c2)CC1`, -7.26 (active); in that of `O=C(CCCC(=O)N(CC(=O)NC1CCCC1)Cc1ccccc1Cl)Nc1ccccn1`, -1.66.
In the case of `Nc1ccc(Nc2ccccc2)cc1` it was 0.472; in that of `O=C(Cn1nnc(-c2ccc(CN3CCOCC3)cc2)n1)NC1CCCCC1`, -0.444; in that of `Cc1ccccc1CS(=O)(=O)CC1(O)CCN(C(=O)c2cccc(C(F)(F)F)c2)CC1`, 0.394.
For `COc1ccc2c(c1)CC[C@@H]1[C@@H]2CC[C@]2(C)C(=O)CC[C@@H]12`, the B-score is -0.311.
For `O=c1c2ccccc2nc(N/N=C/c2ccccc2)n1O`, the B-score is -5.17 (active).
For the compound `COc1ccc(CCNC(=O)CCCCn2c(=O)[nH]c3ccccc3c2=O)cc1OC`, the B-score is 0.545.
For `CCOC(=O)CSc1nc2c(sc(=S)n2CCc2ccccc2)c(=O)n1Cc1ccco1`, the B-score is -3.99.
In the case of `COc1ccccc1N1CCN(CCCCOc2ccc(F)cc2)CC1` it was -5.88 (active); in that of `CC(C)CC(CO)N1CCN(C(=O)c2ccc(Cl)cc2Cl)CCC1=O` (stereo not given), 0.363.
In the case of `CN(C)c1ccc(NC(=S)N(CCc2ccccc2)C2CC(=O)N(c3c(Cl)cccc3Cl)C2=O)cc1` (stereo not given), the B-score was -7.09 (active).
In the case of `C#CCN(N(C)c1ncc(C(F)(F)F)cc1Cl)S(=O)(=O)c1ccc2ccccc2c1` it was -1.26; in that of `COc1ccc2cc1Oc1ccc(cc1)C[C@H]1c3cc(c(OC)cc3CCN1C)Oc1c(O)c(OC)cc3c1[C@H](C2)N(C)CC3`, 1.81.
Under `O=C(NCC1CCCO1)/C(=C\c1ccco1)NC(=O)c1ccccc1` (stereo not given) stands 0.14.
Under `Cc1cccc(C(=O)Nc2ccc(C(=O)/C=C/c3cccs3)cc2)c1` stands -1.78.
On to `Cc1cccc(NC(=O)C2CC(=O)OC23CCCC3)c1` (stereo not given), for which the B-score was 2.01.
In the case of `COc1ccc(-c2nnn(CC(=O)N(CCO)C(C(=O)NC3CCCC3)c3ccc(F)cc3)n2)cc1` (stereo not given) it was -1.11.
`CC(C)[C@@H]1NC(=O)c2cc([N+](=O)[O-])cc(I)c2NCCC[C@@H](C(=O)NC(CC(=O)O)C(N)=O)NC(=O)[C@H](CO)NC1=O` (stereo not given in full): the B-score is 0.105.
Under `CC(C)N(C(=O)COC(=O)c1ccccc1C(=O)N1CCN(c2ccc(F)cc2)CC1)C(C)C` stands 0.00273; under `O=C(CSc1nnc(-c2cccnc2)n1Cc1ccco1)c1ccc(Cl)cc1`, 0.695.
In the case of `CCCn1c(C(O)c2cc(OC)ccc2OC)nc2ccccc21` (stereo not given) it was -1.69; in that of `CCCCNC(=O)c1onc(CSc2cccc(OC)c2)c1C(=O)O`, -0.115; in that of `O=C(COc1ccc2c(C(F)(F)F)cc(=O)oc2c1)Nc1ccc2c(c1)OCCO2`, -0.232.
Under `O=C1c2ccccc2S(=O)(=O)c2cc(N3CCN(c4ccccn4)CC3)ccc21` stands 0.804; under `Cc1cnc(NC(=O)CSc2nnc(-c3ccc(Cl)cc3Cl)n2N)s1`, -4.55 (active); under `CC(=O)c1ccc2c(ccc3ccccc32)c1`, -0.705.
In the case of `COc1ccc(-n2c(Cc3cccn3C)nnc2SCC(=O)Nc2cc(C)cc(C)c2)cc1`, the B-score was -8.52 (active).
In the case of `CCCCC(=O)N/N=C(\C)CC(=O)Nc1cc(Cl)ccc1OC` it was -2.17.
With `CC1=NN(Cc2ccccc2)C(=O)/C1=C/c1ccc(N(C)C)cc1`, the B-score is -2.13.
Regarding `O=C(Nc1ncc2c(n1)-c1ccccc1OC2)c1ccc(Cl)cc1`, the B-score is -4.5 (active).
Take `CCOC(=O)C1=C(CSc2nccn2C)NC(=O)NC1c1ccc(OC)cc1` (stereo not given): the B-score is 0.905.
Take `Cc1ccc(N(CC(=O)Nc2cccc(N(C)S(C)(=O)=O)c2)S(C)(=O)=O)cc1`: the B-score is 1.01.
Under `COc1ccc2c(c1)SC(C)CC2=O` (stereo not given) stands -0.0138; under `COC(=O)C1=C(C(=O)OC)[C@@H]2N(C)c3ccccc3[C@@]23C[C@@H](C(=O)OC)N(C(C)=O)C3=N1`, 0.294; under `CNC(=S)N1N=C(c2ccccc2)CC1c1ccc(Br)cc1` (stereo not given), -7.33 (active).
In the case of `O=C(NCN1CCN(CCO)CC1)c1cnccn1` it was 0.423.
In the case of `Cc1cc(C)cc(N(CC(=O)NCC2CCCO2)S(=O)(=O)c2c(C)noc2C)c1` (stereo not given) it was 0.883; in that of `COc1cc(Br)cc(/C=N/c2ncn[nH]2)c1O`, -3.11 (active); in that of `COc1cnc(SCc2ccc(Cl)c(Cl)c2)nc1Cl`, -1.35.
Regarding `Cn1c(=O)c2c(nc(SCC(=O)Nc3ccccc3N3CCCCC3)n2C)n(C)c1=O`, the B-score was -0.936.

The values above are taken from PubChem BioAssay AID449739 (Vanderbilt High Throughput Screening Facility, 2010).
